Consider 17 compounds from PubChem BioAssay.

In experiment [1] the target is PEG-3 (UniProt Q6IN02). Description: inhibition of PEG-3 promoter-driven reporter – cell-based, HeLa, luciferase, CREF/GAPDH counter-screen panel, dose response (AID 624167). Conditions: CREF/GAPDH counter-screens; HeLa PEG-Prom luciferase reporter, overnight, run 1, dose range 1, at 100 µM (top of the series) unless noted; in the data active = activity above about 50%; inactive = the rest.
For experiment [2], the target named is PEG-3 (UniProt Q6IN02). The experiment is described as above. The settings on record: CREF/GAPDH counter-screens; HeLa PEG-Prom luciferase reporter, overnight, run 2, dose range 1, at 100 µM (top of the series) unless noted.
Experiment [3] relates to Rat fibroblasts (CREF). The experiment is described as above. Conditions: CREF/GAPDH counter-screens; run 1, dose range 1, at 100 µM (top of the series).
Experiment [4] has as its system Rat fibroblasts (CREF). Described as above. The settings on record: CREF/GAPDH counter-screens; run 2, dose range 1, at 100 µM (top of the series). In general terms: A counterscreen serves to expose hits that act by an unwanted route or on another target.
In experiment [5] the target is Tumor necrosis factor receptor superfamily member 10B (Homo sapiens) (UniProt O14763). Kind of experiment: viability loss of caspase-8 NB7 cells with TRAIL – with/without TRAIL, luminescence panel, confirmation (AID 651596). The settings on record: NB7 neuroblastoma + caspase-8, TRAIL sensitization, NB7 Caspase-8, with TRAIL, mean of runs, at 10 µM, stronger effect = higher value.
Chain of Tumor necrosis factor receptor superfamily member 10B (Homo sapiens) (O14763 whole entry, looked up): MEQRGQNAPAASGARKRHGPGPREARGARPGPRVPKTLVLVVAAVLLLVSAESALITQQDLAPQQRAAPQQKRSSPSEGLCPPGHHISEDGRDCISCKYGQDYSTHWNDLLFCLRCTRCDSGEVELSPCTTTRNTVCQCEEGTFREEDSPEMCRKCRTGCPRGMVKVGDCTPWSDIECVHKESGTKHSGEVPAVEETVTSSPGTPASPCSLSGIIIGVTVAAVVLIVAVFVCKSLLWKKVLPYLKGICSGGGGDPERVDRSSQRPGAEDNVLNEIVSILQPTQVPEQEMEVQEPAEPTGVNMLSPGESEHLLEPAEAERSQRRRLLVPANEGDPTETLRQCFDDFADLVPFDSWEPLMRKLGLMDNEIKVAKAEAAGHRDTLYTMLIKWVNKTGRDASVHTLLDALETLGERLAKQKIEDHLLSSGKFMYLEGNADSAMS

Test in experiment [6]: as above
Conditions: NB7 neuroblastoma + caspase-8, without TRAIL, NB7 Caspase-8, without TRAIL, mean of runs, at 10 µM.

Experiment [7] is described as follows: NFkB reporter suppression in cystic fibrosis bronchial cells – cell-based, uHTS hits, panel, cytotoxicity readout, dose response (AID 624344). Conditions: CF bronchial epithelial cells, PAF-induced NFkB reporter inhibition, with PAF, run 1; at 79 µM (top of the series) unless noted.
Test in experiment [8]: as above
The settings on record: CF bronchial epithelial cells, PAF-induced NFkB reporter inhibition, with PAF, run 2; at 79 µM (top of the series) unless noted.

Molecules are shown by their SMILES.

As usually defined, the inhibition is the change of the read-out against control, counted positive when it falls.

Chain of PEG-3 (Q6IN02 whole entry, looked up): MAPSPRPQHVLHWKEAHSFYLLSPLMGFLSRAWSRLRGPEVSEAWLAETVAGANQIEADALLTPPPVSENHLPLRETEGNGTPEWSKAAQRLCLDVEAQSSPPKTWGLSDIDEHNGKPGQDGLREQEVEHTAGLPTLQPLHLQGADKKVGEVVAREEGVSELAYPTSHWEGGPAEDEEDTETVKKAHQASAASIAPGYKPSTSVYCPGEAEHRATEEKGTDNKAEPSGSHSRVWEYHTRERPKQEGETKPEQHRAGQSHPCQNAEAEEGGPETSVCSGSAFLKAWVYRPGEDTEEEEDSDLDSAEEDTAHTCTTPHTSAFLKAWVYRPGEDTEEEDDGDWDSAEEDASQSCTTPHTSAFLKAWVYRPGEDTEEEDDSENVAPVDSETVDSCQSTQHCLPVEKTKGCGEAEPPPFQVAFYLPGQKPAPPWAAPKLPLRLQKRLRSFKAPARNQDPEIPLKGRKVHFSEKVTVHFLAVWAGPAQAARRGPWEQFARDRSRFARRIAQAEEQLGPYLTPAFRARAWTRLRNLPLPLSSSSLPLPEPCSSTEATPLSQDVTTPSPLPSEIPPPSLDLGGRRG

As for `CS(=O)(=O)Nc1cccc(NC(=O)C2Cc3c(-c4cccc(F)c4)ccnc3O2)c1` (stereo not drawn), the inhibition is 77.9% [run 1, dose range 1, at 50 µM] in the experiment with PEG-3 [1]; 85.4% with PEG-3 [2]; 17.8% in the experiment on Rat fibroblasts (CREF) [3]; 29% in the experiment with Rat fibroblasts (CREF) [4]. Besides, the activity in experiment [5] was 75.5%; in experiment [6], 73.2%.

`C(=NNc1ccc2ccccc2n1)c1ccccn1`: the inhibition came out at 99% with PEG-3 [1], 102% with PEG-3 [2], 99% with Rat fibroblasts (CREF) [3] and 99.3% in the experiment with Rat fibroblasts (CREF) [4]. The activity came to 82.5% in experiment [5] and 86% in experiment [6].

Consider `Cc1ccccc1CNC(=O)C1CCCN(c2nnc(C)c3c(C)n(-c4ccccc4)nc23)C1` (stereo not drawn), for which the inhibition came to 99% with PEG-3 [1], 101% with PEG-3 [2], 98.3% in the experiment with Rat fibroblasts (CREF) [3] and 99.4% with Rat fibroblasts (CREF) [4].

Regarding `O=[N+]([O-])c1ccc(-c2ccc(/C=N/Nc3nc(NCc4ccccc4)nc(N4CCOCC4)n3)o2)cc1`, the inhibition with PEG-3 [1] stood at 99.5%; in the experiment with PEG-3 [2], 91.5%; in the experiment with Rat fibroblasts (CREF) [3] it was 97.5%; with Rat fibroblasts (CREF) [4], 96.9%.

In the case of `C/C(=N/NC(=O)c1cc(C2CC2)[nH]n1)c1cccs1`, the inhibition in the experiment with PEG-3 [1] came to 92.3%; with PEG-3 [2], 87.2%; in the experiment on Rat fibroblasts (CREF) [3], 95.4%; in the experiment with Rat fibroblasts (CREF) [4], 96.2%. Further, the activity in experiment [5] and in experiment [6] was 70.8% in each case.

For `CCOc1ccc(-c2ccc(SC)nn2)cc1`, the inhibition was 95% with PEG-3 [1], 92.5% with PEG-3 [2], 97.5% with Rat fibroblasts (CREF) [3] and 98.9% in the experiment on Rat fibroblasts (CREF) [4]. Moreover, the activity amounted to 95.2% in experiment [5] and 95.1% in experiment [6].

Take `O=C(COc1ccc2c(c1)CCC2)Nc1ccccn1`: the inhibition with PEG-3 [1] turned out to be 98.8%; in the experiment with PEG-3 [2], 94.2%; with Rat fibroblasts (CREF) [3], 97.5%; in the experiment with Rat fibroblasts (CREF) [4], 94.5%.

Consider `CC(=O)Nc1ccc(NC(=O)c2nc(S(=O)(=O)Cc3cccc(C)c3)ncc2Cl)cc1`, for which the inhibition with PEG-3 [1] is 102%; with PEG-3 [2] it was 97.4%; in the experiment with Rat fibroblasts (CREF) [3], 100%; with Rat fibroblasts (CREF) [4], 100%; in experiment [7], 76.1%; in experiment [8], 85.4%. Further, the activity in experiment [5] was 56.4%; in experiment [6], 99.4%.

With `Cc1cccc(/C=N/Nc2ccc3ccccc3n2)c1`, the inhibition with PEG-3 [1] was found to be 101%; with PEG-3 [2] it was 101%; in the experiment on Rat fibroblasts (CREF) [3], 94.2%; with Rat fibroblasts (CREF) [4], 96.2%. In addition, the activity was determined as 82.4% in experiment [5] and 78.5% in experiment [6].

Turning to `CC1CCN(c2ccc(-c3cccs3)nn2)CC1`, the inhibition stood at 90.2% in the experiment with PEG-3 [1], 97.2% in the experiment with PEG-3 [2], 96.1% with Rat fibroblasts (CREF) [3] and 96.2% in the experiment with Rat fibroblasts (CREF) [4].

`COc1cccc(/C=N/NC(=O)c2ccc(-c3ccccc3)cc2)c1O`: the inhibition in the experiment with PEG-3 [1] is 81%; in the experiment with PEG-3 [2], 79.7%; with Rat fibroblasts (CREF) [3], 69.8%; in the experiment with Rat fibroblasts (CREF) [4], 67.6%.

`COC1=CC(=O)c2c(ccc3ncnc(N)c23)C1=O`: the inhibition was determined as 102% in the experiment with PEG-3 [1], 99% with PEG-3 [2], 101% with Rat fibroblasts (CREF) [3] and 100% in the experiment on Rat fibroblasts (CREF) [4].

As to `CS(=O)(=O)c1ccc(-c2cn3cc(C(=O)O)ccc3n2)cc1`, the inhibition was found to be 82.1% with PEG-3 [1], 57.2% with PEG-3 [2], 71% in the experiment with Rat fibroblasts (CREF) [3] and 66.8% with Rat fibroblasts (CREF) [4].

Consider `O=C(NCCc1ccccc1)c1ccc2c(c1)OCCCO2`, for which the inhibition stood at 101% in the experiment with PEG-3 [1], 102% with PEG-3 [2], 100% in the experiment on Rat fibroblasts (CREF) [3] and 99.5% in the experiment with Rat fibroblasts (CREF) [4].

As to `Clc1cccc(-c2nc(-c3ccccn3)no2)c1`, the inhibition with PEG-3 [1] was found to be 89.2%; in the experiment with PEG-3 [2], 92.5%; in the experiment with Rat fibroblasts (CREF) [3], 96.4%; in the experiment with Rat fibroblasts (CREF) [4], 94.4%. For the same compound, the activity in experiment [5] came out at 84.3%; in experiment [6], 82.3%.

As to `CCc1ccc(C(=O)Nc2nc3ccccc3[nH]2)cc1`, the inhibition with PEG-3 [1] turned out to be 95.9%; in the experiment with PEG-3 [2], 97.2%; in the experiment on Rat fibroblasts (CREF) [3], 98.4%; in the experiment on Rat fibroblasts (CREF) [4], 98.5%. Further, the figures for the activity in experiment [5] and in experiment [6] were 98.2% and 98.5%, respectively.

Turning to `COc1ccc(/C=N/Nc2nncc3ccccc23)cc1`, the inhibition with PEG-3 [1] came out at 92.6%; with PEG-3 [2], 95.4%; in the experiment on Rat fibroblasts (CREF) [3] it was 97.8%; in the experiment on Rat fibroblasts (CREF) [4] it was 98.9%. For the same compound, the activity in experiment [5] worked out at 97.3%; in experiment [6], 97%.
